CRFBP-R2 block = antagonists of CRF-binding protein/CRF-R2 receptor complex; HEK293 CRF-R2/CRF-BP, CRF-induced calcium fluorescence; inhibition, % at 11.8 µM; actives 0.59% (n = 350,000); AID 588475;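 active = inhibition of the ligand-induced calcium signal above about 50% at the single tested concentration, limit read from the data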
IDE cell activ = IDE (human) activation, cell-based | P14735 | HEK cells, FAbeta-B cleavage, fluorescence polarization; 0% vehicle, 100% cell-free pure enzyme wells | activation, % at 5.96 µM | actives 0.073% (n = 340,000) | AID 493087;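 active = activation above the mean of all tested compounds plus 3 SD, set per screening campaign, cut at about 17% in these data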
RTF Ca sens inh = cardiac RTF calcium desensitization; IANBD-labeled cardiac RTF, Ca2+ fluorescence; P19429+P45379; AID 493244; actives 0.12% (n = 340,000); inhibition, % at 7.15 µM;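 active = inhibition above the mean inhibition of all tested compounds plus 3 SD, cut at about 17% in these data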;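 note: assay run at fixed EC70 calcium of 1.6 mM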
IDE cell inh = inhibits human insulin-degrading enzyme in HEK cells. FAbetaB cleavage, fluorescence polarization. inhibition, % at 5.59 µM. actives 0.41% (n = 320,000). AID 434962;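 active = percent inhibition above the average of all tested compounds plus 3 SD, set per screening campaign, cut at about 16% in these data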;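 note: IDE supplied by intact live HEK cells; FP after avidin binding of uncleaved biotin substrate so inhibition keeps polarization high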
CRFBP-R2 agonist = agonists of human CRF-binding protein/CRF-R2 receptor complex; activation, % at 13.2 µM; actives 0.46% (n = 350,000); HEK293 CRF-R2/CRF-BP, calcium dye fluorescence (FLIPR); percent of saturating CRF peptide response;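 active = activation of at least 50%, plus an integration ratio under a set limit after plate pattern correction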
RTF Ca sens act = increases calcium sensitivity of human cardiac regulated thin filaments | IANBD-labeled TnC RTF fluorescence at EC20 calcium; 0% EC20 calcium, 100% full calcium | actives 0.24% (n = 340,000) | P19429+P45379 | activation, % at 7.2 µM;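 active = activation above the mean over all tested compounds plus 3 SD, cut at about 30% in these data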;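 note: rise in fluorescence read as greater calcium sensitivity of cardiac thin filaments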
IDE cell inh cf = cellular human IDE inhibition, confirmation; shares compounds with IDE cell inh; HEK cells, FAbetaB cleavage, fluorescence polarization; inhibition, % at 5.59 µM; actives 51% (n = 1,200); AID 435028;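 active = mean inhibition across triplicate wells above the cutoff set by the earlier primary insulin-degrading enzyme screen, cut at about 16% in these data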
HEK293 tox = kills HEK cells in IDE inhibitor counter-screen; actives 28% (n = 1,200); AID 449730; HEK293 cytotoxicity, ATP luminescence; inhibition, % at 5.59 µM; shares compounds with IDE cell inh; in the data active = inhibition above about 22%
Hits are given with their value; n = inactive; x = no result shown. Rows were chosen to be rich in hits. Some 1.5% of all compounds tested hit in one or more screens of this group.

SMILES | CRFBP-R2 block | IDE cell activ | RTF Ca sens inh | IDE cell inh | CRFBP-R2 agonist | RTF Ca sens act | IDE cell inh cf | HEK293 tox
Nc1c(C(=O)NCCc2ccccc2)sc2nc(N3CCOCC3)c3c(c12)CCCC3 | n | n | n | 17 | n | n | n | 29
COc1ccc(C(=O)CSc2n[nH]c(=O)n2Cc2ccco2)cc1 | n | n | n | 18 | n | n | n | n
O=C(COc1ccc2c3c(c(=O)oc2c1)CCC3)N1CCCC1 | n | n | n | n | n | n | x | x
COc1ccc2sc(C)[n+](C)c2c1 | n | n | n | n | n | n | x | x
CC(=O)N(C(C)=O)c1nc(-c2ccccc2)cn1/N=C/c1ccccc1 | n | n | n | 25 | n | n | 20 | n
CCOc1cc(/C=C2\C(=N)N3N=C(S(C)(=O)=O)SC3=NC2=O)ccc1OCCOc1cccc(OC)c1 | n | n | n | n | n | n | x | x
Cc1ccc(N(CC(=O)N/N=C/c2cccc(Br)c2)S(C)(=O)=O)cc1 | n | n | n | 27 | n | n | 17 | n
CN1CCN(C(=O)CCNC(=O)Cn2ccc3ccccc3c2=O)CC1 | n | n | n | n | n | n | x | x
O=C(O)COCC(=O)N1CCCN(c2ccc(C(F)(F)F)cn2)CC1 | n | n | n | x | n | n | x | x
Cc1ccccc1COc1ccc(/C(O)=C2/C(=O)C(=O)N(CCCn3ccnc3)C2c2ccco2)cc1 (stereo unspecified) | 54 | n | n | 18 | n | n | n | n
COC(=O)c1ccc(N2CCN(C)CC2)c(NC(=O)COc2cccc(C)c2)c1 | n | n | n | n | n | n | x | x
C[n+]1cc(C(=O)N2CCCCC2)ccc1/C=C/c1c[nH]c2ccccc12 | n | n | n | 27 | 79 | 143 | 40 | n
Cc1cc(=O)oc2c3c(cc(OCC(=O)NCc4ccncc4)c12)OC(C)(C)CC3 | n | n | n | 22 | n | n | n | 24
CCOc1ccccc1N1CCN(C(=O)c2cn(CC3CCCCC3)nn2)CC1 | n | n | n | x | n | n | x | x
O=C(COc1ccc2c3c(c(=O)oc2c1)CCC3)N1CCN(c2ccccc2)CC1 | n | n | n | 18 | n | n | n | n
CC(=O)N/N=C/c1cc(C(C)(C)C)cc(/C=N/NC(C)=O)c1O | n | x | x | 48 | 77 | x | 29 | n
COc1cc(/C=C2\SC(N)=NC2=O)cc(Br)c1O | n | n | n | 55 | n | n | 70 | n
CCOC(=O)c1sc2ncc([N+](=O)[O-])cc2c1N | n | n | n | n | n | n | x | x
O=C(NCCCN1CCOCC1)C(C(=O)NCCCN1CCOCC1)c1ncc(C(F)(F)F)cc1Cl | n | n | n | n | n | n | x | x
O=C(COC(=O)Cn1cnc2ccccc21)Nc1ccc(F)c(F)c1 | n | n | n | n | n | n | x | x
CC1(C)CC(=O)C/C(=N/NC(=O)c2ccc(-c3ccccc3)cc2)C1 | n | n | n | 18 | n | n | n | n
CC(=O)c1cc(NC(=O)c2ccc(Cl)cc2)c(=O)oc1/C=C/N(C)C | n | n | n | 17 | 79 | n | 54 | n
COc1ccc(OC)c(/C=C2\Oc3cc(OCC(=O)N4CCC(C(=O)O)CC4)ccc3C2=O)c1 | n | n | n | 22 | n | n | 65 | n
NC(=S)n1[nH]c(-c2ccc([N+](=O)[O-])cc2)c(N=Nc2ccccc2[N+](=O)[O-])c1=O | n | n | n | x | n | n | x | x
CC1(C)CC(=O)C/C(=N\NC(=O)Cc2ccccc2)C1 | n | n | n | n | n | n | x | x
O=C(Nc1cc(F)ccc1F)N1CCN(c2ccnc3cc(Cl)ccc23)CC1 | n | n | n | 22 | n | n | n | n
C=CCN1C(=O)[C@@H]2Cc3c([nH]c4ccccc34)C(c3ccc(O)cc3)N2C1=S (stereo partly specified) | n | n | n | 25 | n | n | n | 22

Screening results: PubChem, several laboratories
